In the supplement of paper PMC4466140:

Experiments:
Assay in all cases: SPOT peptide array binding signal intensity (averaged, normalized) (arbitrary units (background-subtracted, floor 0; scale differs between SH3 domains)); higher = stronger binding of the SH3 domain to the peptide
AgAbp1 = biological target: AgAbp1
Method in brief: (§1)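 Binding signal is given in arbitrary units that differ between domains and is the normalized, background-subtracted spot intensity averaged across replicates. Each GST-SH3 fusion from one of four yeast species was made in E. coli BL21(DE3), purified on glutathione Sepharose and incubated at 10 μg/ml overnight at 4°C on cellulose-bound synthetic 15-mer peptides in which cysteines were replaced by serines. Detection used anti-GST antibody, an HRP anti-mouse secondary and luminol, followed by imaging and Genespotter quantification.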

AgBbc1 = biological target: AgBbc1
Method in brief: as §1

AgBem1-D1 = biological target: AgBem1-D1
Method in brief: as §1

AgBzz1-D1 = biological target: AgBzz1-D1
Method in brief: as §1

AgBzz1-D2 = biological target: AgBzz1-D2
Method in brief: as §1

AgCyk3 = biological target: AgCyk3
Method in brief: as §1

AgFus1 = biological target: AgFus1
Method in brief: as §1

AgHof1 = biological target: AgHof1
Method in brief: as §1

AgHse1 = biological target: AgHse1
Method in brief: as §1

AgLsb1 = biological target: AgLsb1
Method in brief: as §1

AgLsb4 = biological target: AgLsb4
Method in brief: as §1

AgMyo5 = biological target: AgMyo5
Method in brief: as §1

AgNbp2 = biological target: AgNbp2
Method in brief: as §1

AgRvs167 = biological target: AgRvs167
Method in brief: as §1

AgSho1 = biological target: AgSho1
Method in brief: as §1

AgSla1-D1-D2 = biological target: AgSla1-D1-D2
Method in brief: as §1

AgSla1-D3 = biological target: AgSla1-D3
Method in brief: as §1

CaAbp1-D1 = biological target: CaAbp1-D1
Method in brief: as §1

CaAbp1-D2 = biological target: CaAbp1-D2
Method in brief: as §1

CaBbc1 = biological target: CaBbc1
Method in brief: as §1

CaBem1-D1 = biological target: CaBem1-D1
Method in brief: as §1

CaBzz1-D1 = biological target: CaBzz1-D1
Method in brief: as §1

CaBzz1-D2 = biological target: CaBzz1-D2
Method in brief: as §1

CaCyk3 = biological target: CaCyk3
Method in brief: as §1

CaFus1 = biological target: CaFus1
Method in brief: as §1

CaHof1 = biological target: CaHof1
Method in brief: as §1

CaHse1 = biological target: CaHse1
Method in brief: as §1

CaLsb1 = biological target: CaLsb1
Method in brief: as §1

CaLsb4 = biological target: CaLsb4
Method in brief: as §1

CaMyo5 = biological target: CaMyo5
Method in brief: as §1

CaNbp2 = biological target: CaNbp2
Method in brief: as §1

CaRvs167 = biological target: CaRvs167
Method in brief: as §1

CaRvs167-3 = biological target: CaRvs167-3
Method in brief: as §1

CaSho1 = biological target: CaSho1
Method in brief: as §1

CaSla1-D1-D2 = biological target: CaSla1-D1-D2
Method in brief: as §1

CaSla1-D3 = biological target: CaSla1-D3
Method in brief: as §1

ScAbp1 = biological target: ScAbp1
Method in brief: as §1

ScBbc1 = biological target: ScBbc1
Method in brief: as §1

ScBem1-D1 = biological target: ScBem1-D1
Method in brief: as §1

ScBzz1-D1 = biological target: ScBzz1-D1
Method in brief: as §1

ScBzz1-D2 = biological target: ScBzz1-D2
Method in brief: as §1

ScCyk3 = biological target: ScCyk3
Method in brief: as §1

ScFus1 = biological target: ScFus1
Method in brief: as §1

ScHof1 = biological target: ScHof1
Method in brief: as §1

ScHse1 = biological target: ScHse1
Method in brief: as §1

ScLsb1 = biological target: ScLsb1
Method in brief: as §1

ScLsb2 = biological target: ScLsb2
Method in brief: as §1

ScLsb3 = biological target: ScLsb3
Method in brief: as §1

ScLsb4 = biological target: ScLsb4
Method in brief: as §1

ScMyo3 = biological target: ScMyo3
Method in brief: as §1

ScMyo5 = biological target: ScMyo5
Method in brief: as §1

ScNbp2 = biological target: ScNbp2
Method in brief: as §1

ScPex13 = biological target: ScPex13
Method in brief: as §1

ScRvs167 = biological target: ScRvs167
Method in brief: as §1

ScSho1 = biological target: ScSho1
Method in brief: as §1

ScSla1-D1-D2 = biological target: ScSla1-D1-D2
Method in brief: as §1

ScSla1-D3 = biological target: ScSla1-D3
Method in brief: as §1

SpAbp1-D1 = biological target: SpAbp1-D1
Method in brief: as §1

SpBbc1 = biological target: SpBbc1
Method in brief: as §1

SpBzz1-D1 = biological target: SpBzz1-D1
Method in brief: as §1

SpBzz1-D2 = biological target: SpBzz1-D2
Method in brief: as §1

SpCyk3 = biological target: SpCyk3
Method in brief: as §1

SpHof1 = biological target: SpHof1
Method in brief: as §1

SpHof1-2 = biological target: SpHof1-2
Method in brief: as §1

SpHof1-3 = biological target: SpHof1-3
Method in brief: as §1

SpHse1 = biological target: SpHse1
Method in brief: as §1

SpLsb1 = biological target: SpLsb1
Method in brief: as §1

SpLsb4 = biological target: SpLsb4
Method in brief: as §1

SpMyo1 = biological target: SpMyo1
Method in brief: as §1

SpNbp2 = biological target: SpNbp2
Method in brief: as §1

SpPex13 = biological target: SpPex13
Method in brief: as §1

SpRvs167 = biological target: SpRvs167
Method in brief: as §1

SpSla1-D1-D2 = biological target: SpSla1-D1-D2
Method in brief: as §1

SpSla1-D3 = biological target: SpSla1-D3
Method in brief: as §1

B1: unnamed (peptide)
chain: TYNRTAFQIPGDQSI
- SPOT peptide array binding signal intensity (AgAbp1): 1
- SPOT peptide array binding signal intensity (AgBbc1): ≤ 0
- SPOT peptide array binding signal intensity (AgBem1-D1): ≤ 0
- SPOT peptide array binding signal intensity (AgBzz1-D1): 60
- SPOT peptide array binding signal intensity (AgBzz1-D2): ≤ 0
- SPOT peptide array binding signal intensity (AgCyk3): ≤ 0
- SPOT peptide array binding signal intensity (AgFus1): 0.5
- SPOT peptide array binding signal intensity (AgHof1): 3.5
- SPOT peptide array binding signal intensity (AgHse1): ≤ 0
- SPOT peptide array binding signal intensity (AgLsb1): 540
- SPOT peptide array binding signal intensity (AgLsb4): ≤ 0
- SPOT peptide array binding signal intensity (AgMyo5): 2.25
- SPOT peptide array binding signal intensity (AgNbp2): ≤ 0
- SPOT peptide array binding signal intensity (AgRvs167): 1
- SPOT peptide array binding signal intensity (AgSho1): ≤ 0
- SPOT peptide array binding signal intensity (AgSla1-D1-D2): ≤ 0
- SPOT peptide array binding signal intensity (AgSla1-D3): 1
- SPOT peptide array binding signal intensity (CaAbp1-D1): ≤ 0
- SPOT peptide array binding signal intensity (CaAbp1-D2): ≤ 0
- SPOT peptide array binding signal intensity (CaBbc1): 1
- SPOT peptide array binding signal intensity (CaBem1-D1): ≤ 0
- SPOT peptide array binding signal intensity (CaBzz1-D1): 60.5
- SPOT peptide array binding signal intensity (CaBzz1-D2): 43.5
- SPOT peptide array binding signal intensity (CaCyk3): 1
- SPOT peptide array binding signal intensity (CaFus1): ≤ 0
- SPOT peptide array binding signal intensity (CaHof1): 0.5
- SPOT peptide array binding signal intensity (CaHse1): 2.5
- SPOT peptide array binding signal intensity (CaLsb1): 207
- SPOT peptide array binding signal intensity (CaLsb4): ≤ 0
- SPOT peptide array binding signal intensity (CaMyo5): ≤ 0
- SPOT peptide array binding signal intensity (CaNbp2): ≤ 0
- SPOT peptide array binding signal intensity (CaRvs167): 2.33
- SPOT peptide array binding signal intensity (CaRvs167-3): 0.5
- SPOT peptide array binding signal intensity (CaSho1): ≤ 0
- SPOT peptide array binding signal intensity (CaSla1-D1-D2): ≤ 0
- SPOT peptide array binding signal intensity (CaSla1-D3): 1.5
- SPOT peptide array binding signal intensity (ScAbp1): ≤ 0
- SPOT peptide array binding signal intensity (ScBbc1): 2.5
- SPOT peptide array binding signal intensity (ScBem1-D1): 11
- SPOT peptide array binding signal intensity (ScBzz1-D1): 40
- SPOT peptide array binding signal intensity (ScBzz1-D2): 13.5
- SPOT peptide array binding signal intensity (ScCyk3): ≤ 0
- SPOT peptide array binding signal intensity (ScFus1): ≤ 0
- SPOT peptide array binding signal intensity (ScHof1): ≤ 0
- SPOT peptide array binding signal intensity (ScHse1): ≤ 0
- SPOT peptide array binding signal intensity (ScLsb1): 142
- SPOT peptide array binding signal intensity (ScLsb2): 661
- SPOT peptide array binding signal intensity (ScLsb3): ≤ 0
- SPOT peptide array binding signal intensity (ScLsb4): 11.5
- SPOT peptide array binding signal intensity (ScMyo3): 3
- SPOT peptide array binding signal intensity (ScMyo5): 8.5
- SPOT peptide array binding signal intensity (ScNbp2): ≤ 0
- SPOT peptide array binding signal intensity (ScPex13): ≤ 0
- SPOT peptide array binding signal intensity (ScRvs167): ≤ 0
- SPOT peptide array binding signal intensity (ScSho1): ≤ 0
- SPOT peptide array binding signal intensity (ScSla1-D1-D2): ≤ 0
- SPOT peptide array binding signal intensity (ScSla1-D3): 0.5
- SPOT peptide array binding signal intensity (SpAbp1-D1): ≤ 0
- SPOT peptide array binding signal intensity (SpBbc1): 0.5
- SPOT peptide array binding signal intensity (SpBzz1-D1): 70
- SPOT peptide array binding signal intensity (SpBzz1-D2): ≤ 0
- SPOT peptide array binding signal intensity (SpCyk3): ≤ 0
- SPOT peptide array binding signal intensity (SpHof1): 1.75
- SPOT peptide array binding signal intensity (SpHof1-2): 5.25
- SPOT peptide array binding signal intensity (SpHof1-3): 0.25
- SPOT peptide array binding signal intensity (SpHse1): 50.2
- SPOT peptide array binding signal intensity (SpLsb1): 17.5
- SPOT peptide array binding signal intensity (SpLsb4): ≤ 0
- SPOT peptide array binding signal intensity (SpMyo1): 2.75
- SPOT peptide array binding signal intensity (SpNbp2): ≤ 0
- SPOT peptide array binding signal intensity (SpPex13): ≤ 0
- SPOT peptide array binding signal intensity (SpRvs167): 0.333
- SPOT peptide array binding signal intensity (SpSla1-D1-D2): ≤ 0
- SPOT peptide array binding signal intensity (SpSla1-D3): ≤ 0

B2: unnamed (peptide)
chain: RKNRAPPQRPRFNRD
- SPOT peptide array binding signal intensity (AgAbp1): 958
- SPOT peptide array binding signal intensity (AgBbc1): 476
- SPOT peptide array binding signal intensity (AgBem1-D1): 438
- SPOT peptide array binding signal intensity (AgBzz1-D1): 256
- SPOT peptide array binding signal intensity (AgBzz1-D2): 154
- SPOT peptide array binding signal intensity (AgCyk3): 16
- SPOT peptide array binding signal intensity (AgFus1): 501
- SPOT peptide array binding signal intensity (AgHof1): 142
- SPOT peptide array binding signal intensity (AgHse1): 631
- SPOT peptide array binding signal intensity (AgLsb1): 230
- SPOT peptide array binding signal intensity (AgLsb4): 131
- SPOT peptide array binding signal intensity (AgMyo5): 6.5
- SPOT peptide array binding signal intensity (AgNbp2): 3290
- SPOT peptide array binding signal intensity (AgRvs167): 7
- SPOT peptide array binding signal intensity (AgSho1): 37
- SPOT peptide array binding signal intensity (AgSla1-D1-D2): 474
- SPOT peptide array binding signal intensity (AgSla1-D3): 52
- SPOT peptide array binding signal intensity (CaAbp1-D1): 924
- SPOT peptide array binding signal intensity (CaAbp1-D2): 998
- SPOT peptide array binding signal intensity (CaBbc1): 1240
- SPOT peptide array binding signal intensity (CaBem1-D1): 65.5
- SPOT peptide array binding signal intensity (CaBzz1-D1): 1760
- SPOT peptide array binding signal intensity (CaBzz1-D2): 1020
- SPOT peptide array binding signal intensity (CaCyk3): 342
- SPOT peptide array binding signal intensity (CaFus1): 758
- SPOT peptide array binding signal intensity (CaHof1): 0.75
- SPOT peptide array binding signal intensity (CaHse1): 149
- SPOT peptide array binding signal intensity (CaLsb1): 5.5
- SPOT peptide array binding signal intensity (CaLsb4): 698
- SPOT peptide array binding signal intensity (CaMyo5): 10.2
